High-throughput results: PubChem BioAssay, The Scripps Research Institute Molecular Screening Center
NCOA1 inh: inhibitors of human steroid receptor coactivator 1 (SRC1). Q15788. HEK293 GAL4-SRC1 luciferase reporter, luminescence. inhibition, % at 3.6 µM. actives 0.12% (n = 360,000). AID 588354;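 active means inhibition above the campaign mean plus 3 SD, with each screening campaign given its own cutoff, cut at about 60% in these data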;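 further: 0% = DMSO treated cells and 100% = gossypol at 36 µM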
NR2F2 inh: blocks human COUP-TFII nuclear receptor; AID 686940; HEK293T NGFI-A luciferase reporter, luminescence; actives 0.7% (n = 370,000); P24468; inhibition, % at 8.6 µM;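 active means inhibition above a per-plate cutoff, mean inhibition of test wells between control levels plus 3 SD, cut at about 38% in these data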;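 further: cells cotransfected with COUP-TFII expression vector driving the NGFI-A reporter; 0% = median of COUP-TF2 test wells and 100% = reporter-only cells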
SRC2 inh: human SRC2 (NCOA2) inhibition; HEK293 GAL4-SRC2 luciferase reporter, luminescence; inhibition, % at 9 µM; actives 0.17% (n = 370,000);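 active means inhibition above the mean inhibition of all tested compounds plus 3 SD, set per campaign, cut at about 52% in these data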;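 further: 0% = DMSO treated cells and 100% = cells given Gossypol at 36 µM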
LRH-1 inv ag: suppresses constitutive activity of human LRH-1; actives 0.13% (n = 360,000); HEK293T StAR-luciferase reporter, LRH-1 transfected, 24 h; O00482; inhibition, % at 3.6 µM;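 active means inhibition above the mean inhibition of all tested compounds plus 3 SD, cut at about 73% in these data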;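 further: 0% = DMSO wells and 100% = reporter-only cells lacking LRH-1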
SRC3 inh: human NCOA3 inhibition | Q9Y6Q9 | HEK293 GAL4-SRC3 luciferase reporter, luminescence | inhibition, % at 3.6 µM | actives 0.17% (n = 360,000) | AID 588352;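 active means inhibition above a per-campaign cutoff, the mean of all compounds plus 3 SD, cut at about 60% in these data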;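 further: 0% = DMSO-treated cells and 100% = gossypol-treated cells at 36 µM; higher means less SRC3-driven luciferase light from the GAL4 reporter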
VP16 Luc counter: inhibits VP16 reporter, flagging COUP-TFII antagonist hits; inhibition, % at 8.5 µM; AID 687007; HEK293 Gal4-VP16 luciferase reporter, luminescence; actives 25% (n = 2,500); shares compounds with NR2F2 inh; in the data active means inhibition above about 13%
COUP-TFII conf: confirmation of human COUP-TFII (NR2F2) inhibitors; shares compounds with NR2F2 inh; HEK293 NGFI-A luciferase reporter, luminescence; inhibition, % at 8.5 µM; actives 45% (n = 2,500); AID 687008;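 active means mean inhibition over three repeats above a set limit taken from the earlier primary screen, cut at about 38% in these data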;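 further: 100% = cells given the luciferase reporter alone without the COUP-TF2 vector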
The depositor's hits bear a star; . = no result shown; ! = repeats disagree. Most compounds without a hit are left out; they make up all but 0.83% or so of the library.

SMILES | NCOA1 inh | NR2F2 inh | SRC2 inh | LRH-1 inv ag | SRC3 inh | VP16 Luc counter | COUP-TFII conf
CC1CC(C)C(=NNC(N)=O)C(C(O)CC2CCC(=O)NC2=O)C1 (stereo unspecified) | 75* | 82* | 58* | 99* | 74* | -12 | 20
CC(C)Cn1c(N)c(C(=O)COC(=O)/C=C/c2ccccc2)c(=O)n(C)c1=O | 0 | 45* | 13 | 17 | 3 | 7 | 36
COc1ccccc1CNc1ncnc2sccc12 | 17 | 62* | 25 | 31 | 23 | 7 | 53*
COc1ccc(NC(=O)CSc2ccccn2)cc1OC | -2 | -4 | -1 | -8 | -4 | . | .
CN1CCN(c2ccc(CNS(=O)(=O)Cc3cccc(C(F)(F)F)c3)cc2)CC1 | 37 | 61* | 18 | 51 | 21 | -3 | 45*
O=C(COc1ccc(Br)cc1Br)NC1CCCC1 | -53 | 47* | 17 | -23 | -35 | -123 | -3
CCOC(=O)Cn1cc(CN2C(C(=O)OC)CN(Cc3ccc(OC)cc3)CCS2(=O)=O)nn1 (stereo unspecified) | . | -13 | 5 | . | . | . | .
O=C1CSc2ccc(C(=O)Nc3cccc(S(=O)(=O)Nc4ccc(Br)cc4)c3)cc2N1 | -25 | 75* | 37 | -3 | 17 | 0 | 32
COc1ccc(C(=O)O/N=C(\N)c2ccccn2)cc1 | -33 | 48* | 42 | -22 | -38 | -168 | -104
S=C(NCCCN1CCOCC1)N1CCN(c2nc(-c3ccc(Cl)cc3)cs2)CC1 | 16 | 58* | 25 | 16 | 22 | -2 | 28
COc1cccc(CN(C)C(=O)[C@@H](Cc2ccccc2)NC(=O)[C@H]2O[C@@H](n3ccc(=O)[nH]c3=O)[C@H](O)[C@@H]2O)c1 | . | 4 | -7 | . | . | . | .
Cc1ccc(NC(=O)c2ccc(OC(F)(F)F)cc2)cc1S(=O)(=O)N(C)C | 2 | 55* | 13 | 27 | 13 | -9 | 35
Oc1ccc(CNc2ccc(C(F)(F)F)cc2F)c2cccnc12 | . | 6 | . | . | . | . | .
CCn1cc(CCCC(=O)NCc2ccccc2OC)c2ccccc21 | 2 | 2 | 2 | -7 | 3 | . | .
COc1ccc(CCNC(=O)Cn2nc(C)c3c(C)n(-c4ccccc4)nc3c2=O)c(OC)c1 | -6 | 12 | -14 | -5 | -8 | . | .
c1ccc(CCNc2nc(-c3ccccn3)nc3ccccc23)cc1 | 16 | 50* | -18 | 63 | 33 | -13 | 32
COc1ccc(C(=O)Nc2ccc3c(c2)C(=O)c2ccccc2C3=O)cc1OC | -6 | -3 | -34 | -34 | -4 | . | .
CCN1/C(=C/c2ccc3ccccc3[n+]2CCCS(=O)(=O)[O-])C=Cc2cc(C)ccc21 | 3 | -2 | -14 | 1 | -15 | . | .
Cc1ccc(-n2ncc3c(N4CCCC4)ncnc32)c(C)c1 | -51 | -39 | -95 | -84 | -41 | . | .
Nc1cc(-c2ccc(Br)cc2)nn1Cc1ccccc1 | -19 | 37* | 20 | 13 | -18 | -67 | 10
CCN1/C(=C\c2ccc3cc(C)ccc3[n+]2CC)Sc2cc(C)c(C)cc21 | 20 | 67* | -28 | 64 | 36 | 8 | 53*
O=C(CSc1nc2ccccc2s1)N/N=C/c1ccccc1C(=O)O | -5 | 43* | 22 | 24 | 17 | -5 | 17
CCCCN(C(=O)CCC(=O)O)C1CC(=O)N(c2ccc(OCCC)cc2)C1=O (stereo unspecified) | 2 | -10 | -2 | -9 | 5 | . | .
CC(C)CCNc1nc(N)c([N+](=O)[O-])c(N2CCCCCC2)n1 | 13 | 41* | 19 | -6 | 29 | -3 | 28
O=S(=O)(c1ccc2nc(COc3ccc(Cl)cc3Cl)[nH]c2c1)N1CCOCC1 | 0 | 11 | -16 | 0 | 19 | . | .
SMILES | NCOA1 inh | NR2F2 inh | SRC2 inh | LRH-1 inv ag | SRC3 inh | VP16 Luc counter | COUP-TFII conf
O=C(/C=C\Nc1ccc2c(c1)OCO2)c1ccccn1 | 12 | 46* | 73* | -34 | 34 | 31* | 52*
Cc1nc(SCC(=O)N2CCCCCC2)c2c(=O)n(C)c(=O)n(CC(C)C)c2n1 | 16 | 42* | 18 | 16 | 15 | 0 | 23
CC(C)C[C@@H](CCCc1ccccc1)CCC(=O)N(c1ccccc1)c1ccccc1 | . | 1 | 17 | . | . | . | .
CCCN(CC1CC1)C(=O)CNc1nnnn1-c1ccccc1 | . | 3 | 1 | . | . | . | .
COc1ccc(NS(=O)(=O)c2ccc(N3CCCCC3)c(N)c2)cc1 | 12 | 56* | 10 | 31 | 13 | -5 | 43*
O=C(CN1CCN(Cc2ccc(Cl)cc2)C1=O)NCCCN1CCN(c2ccc(F)cc2)CC1 | 9 | 56* | 15 | 24 | 31 | 1 | 13
CC1(C(=O)Nc2ccccc2)CCN1C(=O)C1(c2ccc(Cl)cc2)CC1 (stereo unspecified) | 7 | 76* | 6 | -21 | -17 | 4 | 14
C[n+]1c(-c2ccccc2)cc2c(=Cc3ccc([N+](=O)[O-])cc3)c3ccccc3n21 | 0 | -7 | -10 | -1 | 5 | . | .
Cc1ccc(NS(=O)(=O)c2ccc(C(=O)NC3CCN(Cc4ccccc4)CC3)cc2)cc1 | 31 | 64* | -1 | 38 | 21 | 1 | 49*
CCOc1ccc(-n2c(-c3ccccc3)c[n+]3c2CCC3)cc1 | 9 | 55* | 17 | 36 | 26 | -4 | 30
Cc1ccccc1NC(=O)O[C@H]1CC[C@@]23CCCN2C(=O)CCC[C@H]3[C@H]1C | . | 1 | . | . | . | . | .
Cc1cc(NCc2ccccn2)nc2ccccc12 | -5 | 3 | -15 | -36 | 14 | . | .
CCCCN(C)C(=O)c1cn(C(C)c2ccccc2)nn1 (stereo unspecified) | . | -7 | -18 | . | . | . | .
O=S1(=O)CC2c3ccccc3CCN2CN1Cc1ccc(F)cc1 (stereo unspecified) | . | -2 | 1 | . | . | . | .
N/C(=N\OC(=O)c1ccc(Cl)cc1Cl)c1ccccn1 | -33 | 37 | 46 | -29 | 15 | . | .
CCOC(=O)c1c(C)n(-c2ccc(F)cc2)c2ccc(O)cc12 | 9 | . | . | 3 | 5 | . | .
CCN1CCS/C1=C\C=C\C1=[N+](CC)CCS1 | 42 | 68* | -12 | 57 | 34 | 12 | 64*
CCCCCCC(=O)NC1CCCCN(Cc2cccc(Cl)c2)C1=O (stereo unspecified) | . | 0 | 2 | . | . | . | .
CCOC(=O)[C@]12CCCC=C1N(Cc1ccc(OC)cc1)C(=O)[C@@H]2CC(=O)NCCCOC | . | 15 | -2 | . | . | . | .
COc1cccc(NC(=O)C2CCCN2C(=O)NCc2ccccc2OC)c1 (stereo unspecified) | . | -9 | 16 | . | . | . | .
CC(C)Oc1ccc(/C=C(\C#N)C(=O)NC2CC2)cc1 | -38 | 82* | -81 | -21 | -48 | -95 | -37
Cc1nn(-c2ccc3ccccc3c2)c(=O)c2ccccc12 | -104 | -40 | -70 | -109 | -75 | . | .
